The assay has as its system M. mycetomatis strain mm55. The following applies: primary screen, metabolic activity vs growth control, 96 h, 2 µM, inhibitor.

Each structure is given as a SMILES string. Counter-ions that a name gives are not always drawn. Like-named read-outs stand apart in the source and are kept apart here. The campaign covered roughly 5,300 compounds. About 130 (2.5%) showed an effect of 50% or more. The sample as a whole holds a higher share of strong results than the screen did.

With `CC(C)(C)c1cc(C(C)(C)C)c2c(c1)C(O)(C(F)(F)F)C(=O)O2` (centres unmarked) [ONC0001539, racbhff], the “% viability” value came to 123.7%.

For `CNC(=O)c1ccc2c(c1)S(=O)(=O)c1ccccc1C2=O` [ONC0002375, bw616u], the “% viability” value is 76.21%.

`C=C(Nc1ccc(OCC)cc1)Nc1ccc(OCC)cc1` [ONC0005342, phenacaine]: the “% viability” value was determined as 118.6%.

As to `O=C(O[C@@H]1C[C@@H]2C[C@@H]3C[C@H](C1)N2CC3=O)c1c[nH]c2ccccc12` [ONC0005492, dolasetron], the “% viability” value stood at 77.8%.

As for `FC(F)(F)c1ccc(CNc2ccc(Cc3c[nH]c4ncccc34)cn2)cc1` [ONC0002656, plx647], the “% viability” value came out at 82.24%.

For the compound `CC[C@H](c1ccc(O)cc1)[C@@H](CC)c1ccc(O)cc1` [ONC0003849, hexestrol], the “% viability” value was found to be 49.29%.

As for `CS(=O)(=O)c1ccc(-c2cnc(N)c(C(=O)Nc3ccccc3)n2)cc1` [ONC0004547, ve821], the “% viability” value is 76.73%.

As for `CCCCCCCC/C=C/C(=O)O` [ONC0003676, trans2undecenoic acid], the “% viability” value is listed as 70.7%.

Take `N[C@@H](CC(=O)N1CCn2c(nnc2C(F)(F)F)C1)Cc1cc(F)c(F)cc1F` [ONC0004045, sitagliptin phosphate]: the “% viability” value is recorded as 93.31%.

Take `CC(C)(C)c1cc(C=C(C#N)C#N)cc(C(C)(C)C)c1O` [ONC0004560, tyrphostin 9 sf 6847]: the “% viability” value was 1.693%.

As for `CO[C@H]1/C=C/O[C@@]2(C)Oc3c(C)c(O)c4c(O)c(c(/C=N/N5CCN(C6CCCC6)CC5)c(O)c4c3C2=O)NC(=O)/C(C)=C\C=C\[C@H](C)[C@H](O)[C@@H](C)[C@@H](O)[C@@H](C)[C@H](OC(C)=O)[C@@H]1C` [ONC0002002, rifapentine], the “% viability” value turned out to be 77.39%.

With `CN(C)C/C=C/C(=O)Nc1cccc(C(=O)Nc2cccc(Nc3ncc(Cl)c(-c4c[nH]c5ccccc45)n3)c2)c1` [ONC0002061, thz2], the “% viability” value is reported as 66.57%.

As to `O=c1c2ccccc2nc2n1CCc1c-2[nH]c2ccccc12` [ONC0004955, rutaecarpine rutecarpine], the “% viability” value is on record as 80.68%.

Regarding `CN1C(=O)C(Cc2c[nH]c3ccccc23)NC1=S` (centres unmarked) [ONC0003684, necrostatin1], the “% viability” value is recorded as 40.84%.

Turning to `CCCCN1[C@@H]2CC[C@H]1C[C@@H](OC(c1ccc(F)cc1)c1ccc(F)cc1)C2` [ONC0003046, jhw007], the “% viability” value was 64.39%.

As to `[H]/N=C(/N)N/C(=N/[H])NCCc1ccccc1` [ONC0000619, phenformin hydrochloride], the “% viability” value is 104.4%.

Turning to `COc1cc([S+](C)[O-])ccc1-c1nc2ncccc2[nH]1` (stereo not drawn) [ONC0002956, sulmazole], the “% viability” value is on record as 88.35%.

With `CS(=O)(=O)c1ccc(C2=C(c3ccccc3)C(=O)OC2)cc1` [ONC0001095, rofecoxib], the “% viability” value came out at 82.56%.

In the case of `CCCCC(F)(F)C(=O)CC[C@H]1[C@H](O)CC(=O)[C@@H]1CCCCCCC(=O)O` [ONC0004918, lubiprostone], the “% viability” value is reported as 115.4%.

For `CCc1cc(-c2n[nH]c(C)c2-c2ccc3c(c2)OCCO3)c(O)cc1O` [ONC0003616, cct018159], the “% viability” value was 49.48%.

With `O=C(O)Cc1ccc(-c2ccccc2)cc1` [ONC0005558, felbinac], the “% viability” value is 137.1%.

Turning to `CC(=O)Nc1c(I)c(C(=O)O)c(I)c(N(C)C(C)=O)c1I` [ONC0002767, metrizoic acid], the “% viability” value was found to be 98.58%.

On to `Oc1ccc([C@H]2COc3cc(O)ccc3C2)cc1` [ONC0004406, equol], for which the “% viability” value came out at 119.9%.

`C=C1c2cccc(O)c2C(=O)C2C(=O)[C@]3(O)C(=O)C(C(N)=O)C(=O)[C@@H](N(C)C)[C@@H]3[C@@H](O)[C@H]12` (some centres unmarked) [ONC0000687, methacycline hydrochloride]: the “% viability” value was 124.6%.

On to `CCCCCCCCCCCCOCCOCCOCCOCCOCCOCCOCCOCCOCCO` [ONC0002139, polidocanol], for which the “% viability” value amounted to 78.72%.

On to `Nc1nc2c(ncn2[C@@H]2O[C@H](CO)[C@@H](O)[C@H]2O)c(=S)[nH]1` [ONC0004689, thioguanosine], for which the “% viability” value was determined as 121.6%.

For the compound `C/C=C1\NC(=O)[C@H]2CSSCC/C=C/[C@H](CC(=O)N[C@H](C(C)C)C(=O)N2)OC(=O)[C@H](C(C)C)NC1=O` [ONC0000722, romidepsin], the “% viability” value was found to be 49.6%.

Regarding `CC(O)c1cc(C(=O)N[C@@H](C)Cn2ccc(-c3ccc(C#N)c(Cl)c3)n2)[nH]n1` (some centres unmarked) [ONC0005059, odm201], the “% viability” value is given as 86.36%.

On to `c1ccc2c(Cc3c[nH]c4ccccc34)c[nH]c2c1` [ONC0003447, diindolylmethane], for which the “% viability” value was determined as 68.22%.

For `c1cc(OCCN2CCCCC2)cc(-c2n[nH]c3ccc(-c4nc[nH]n4)cc23)c1` [ONC0000900, cc401 hydrochloride], the “% viability” value is reported as 73.26%.

Consider `CC(C)(C)c1cc(C=C(C#N)C#N)cc(Br)c1O` [ONC0004740, ag1024], for which the “% viability” value is 105.8%.

Regarding `On1ncc(C2CCNCC2)c1-c1cccc(-c2ccccc2)c1` [ONC0002501, php501 trifluoroacetate], the “% viability” value worked out at 45.31%.

As to `N[C@@H](CC(=O)N1CCn2c(nnc2C(F)(F)F)C1)Cc1n[nH]c2c(F)c(F)ccc12` [ONC0001660, pk44 phosphate], the “% viability” value stood at 33.36%.

`CN1CCC2=C(C1)c1ccccc1Cc1ccccc12` [ONC0005445, setiptiline]: the “% viability” value is 113.1%.

Regarding `O=S(=O)(NCCCCCCc1ccccc1)c1cccc2c(Cl)cccc12` [ONC0002705, sc9], the “% viability” value is recorded as 87.04%.

With `COc1cc(CC2NCCc3cc(O)c(O)cc32)cc(OC)c1OC` (centres unmarked) [ONC0002165, trimethoquinol], the “% viability” value turned out to be 66.75%.

For the compound `CC/C(=C(/CC)c1ccc(O)cc1)c1ccc(O)cc1` [ONC0003197, diethylstilbestrol], the “% viability” value is on record as 93.2%.

Consider `CC[C@@H](C(=O)O)C1CC[C@H](C)C([C@@H](C)[C@H](O)[C@H](C)C(=O)[C@H](CC)C2O[C@]3(C=C[C@@H](O)[C@]4(CC[C@@](C)(C5CC[C@](O)(CC)[C@H](C)O5)O4)O3)[C@H](C)C[C@@H]2C)O1` (some centres unmarked) [ONC0004344, salinomycin procoxacin], for which the “% viability” value was 144.3%.

For the compound `CC(C)(N)CC12CC3CC(CC(C3)C1)C2` [ONC0004056, somantadine], the “% viability” value is listed as 120.7%.

Turning to `Cc1ccc(-c2ccc(C)cn2)nc1` [ONC0002143, abametapir], the “% viability” value came out at 65.91%.

Turning to `O=C(O)CN(CCN(CC(=O)O)CC(=O)O)CCN(CC(=O)O)CC(=O)O` [ONC0005602, pentetic acid], the “% viability” value (Madurella mycetomatis metabolic activity at 2µM (%)) was determined as 107.7%.

For `CCNC(=O)c1[nH]nc(-c2cc(Cl)c(O)cc2O)c1-c1ccc(OC)cc1` [ONC0005116, ver49009], the “% viability” value is recorded as 88.78%.

On to `Clc1ccc(C(Cn2ccnc2)OCc2csc3c(Cl)cccc23)c(Cl)c1` (stereo not drawn) [ONC0005215, sertaconazole nitrate], for which the “% viability” value is recorded as 82%.

On to `Clc1ccc(CCC(Cn2ccnc2)Sc2c(Cl)cccc2Cl)cc1` (stereo not drawn) [ONC0005620, butoconazole], for which the “% viability” value came to 76.6%.

As for `COc1cc(-c2ccc(/N=N/c3ccc4c(S(=O)(=O)O)cc(S(=O)(=O)O)c(N)c4c3O)c(OC)c2)ccc1/N=N/c1ccc2c(S(=O)(=O)O)cc(S(=O)(=O)O)c(N)c2c1O` [ONC0002750, chicagoskyblue6b], the “% viability” value is listed as 94.85%.

Take `CN1CCC2=C(C1)C(c1ccccc1)c1ccccc12` (stereo not drawn) [ONC0001922, phenindamine]: the “% viability” value worked out at 47.96%.

As to `O=C1NC(=O)/C(=C\c2cccc(C(F)(F)F)c2)S1` [ONC0004444, smi4a], the “% viability” value amounted to 130.7%.

As to `O=C1c2cccnc2OC[C@@H]2CCCN12` [ONC0001148, org26576], the “% viability” value is reported as 83.51%.

Consider `Cn1cnc(=N)c2nc[nH]c21` [ONC0004721, 3methyladenine 3ma], for which the “% viability” value came to 115.8%.

Turning to `CC[C@H](NC(C)C)[C@H](O)c1ccc(O)c2[nH]c(=O)ccc12` (racemic) [ONC0000846, procaterol], the “% viability” value is listed as 72.96%.

Turning to `C/C=C(\C)C(=O)O[C@H]1[C@H](OC(C)=O)[C@@]2(CO)C(CC1(C)C)C1=CCC3[C@@]4(C)CCC(O[C@@H]5O[C@H](C(=O)O)[C@@H](O[C@@H]6O[C@H](CO)[C@@H](O)[C@H](O)[C@H]6O)[C@H](O)[C@H]5O[C@@H]5O[C@H](CO)[C@@H](O)[C@H](O)[C@H]5O)[C@](C)(CO)C4CC[C@@]3(C)[C@]1(C)C[C@H]2O` (stereo partly drawn) [ONC0002310, escin], the “% viability” value was 67.54%.

Consider `N=C(N)c1ccc(/C=C/c2ccc(C(=N)N)cc2O)cc1` [ONC0003463, hydroxystilbamidine], for which the “% viability” value is 43.6%.

For `CC(C)C[C@H](NC(=O)CN(C)C(=O)[C@H](Cc1ccccc1)NC(=O)[C@H](Cc1ccccc1)NC(=O)[C@H](CCC(N)=O)NC(=O)[C@H](CCC(N)=O)NC(=O)[C@@H]1CCCN1C(=O)[C@H](CCCCN)NC(=O)[C@@H]1CCCN1C(=O)[C@@H](N)CCCNC(=N)N)C(=O)N[C@@H](CCS(C)(=O)=O)C(N)=O` [ONC0003648, sar9meto211substance p], the “% viability” value was found to be 64.96%.

`C[C@@]12CC[C@@H]3[C@@](CC[C@H]4[C@@]3(C)CCC[C@@]4(C)C(=O)O)(CC1=O)C2` [ONC0002858, isosteviol]: the “% viability” value amounted to 83.56%.

In the case of `CCCCCCOc1nsnc1C1=CCCN(C)C1.O=C(O)C(=O)O` [ONC0001841, xanomeline oxalate], the “% viability” value was 152.3%.

On to `C#C[C@]1(O)CC[C@H]2[C@@H]3CCC4=CC(=NO)CC[C@@H]4[C@H]3CC[C@@]21CC` (mixture of isomers) [ONC0000953, norgestimate metabolite norelgestromin], for which the “% viability” value is listed as 67.65%.

In the case of `O=C(Nc1ccc(C(O)(C(F)(F)F)C(F)(F)F)cc1)c1ccc(C(F)(F)F)cc1` [ONC0000412, sr1078], the “% viability” value was 46.34%.

`C[C@@H](O[C@H]1OCCN(Cc2nc(O)n(P(=O)(O)O)n2)[C@H]1c1ccc(F)cc1)c1cc(C(F)(F)F)cc(C(F)(F)F)c1` [ONC0004322, fosaprepitant dimeglumine salt]: the “% viability” value was 108.4%.

Turning to `CC1(C)[C@@H]2C[C@H]1[C@@](C)(O)[C@@H](O)C2` [ONC0005321, pinanediol], the “% viability” value was 118.6%.

Consider `COC1/C=C/OC2(C)Oc3c(C)c(O)c4c(O)c(c(/C=N/N=C/N5CCCCC5)c(O)c4c3C2=O)NC(=O)/C(C)=C\C=C\C(C)C(O)C(C)C(O)C(C)C(OC(C)=O)C1C` (centres unmarked) [ONC0003798, fce22250], for which the “% viability” value is recorded as 33.52%.

Consider `COC(=O)N[C@H](C(=O)N1CC2(CC2)C[C@H]1c1ncc(-c2ccc3c(c2)C(F)(F)c2cc(-c4ccc5nc([C@@H]6[C@H]7CC[C@H](C7)N6C(=O)[C@@H](NC(=O)OC)C(C)C)[nH]c5c4)ccc2-3)[nH]1)C(C)C` [ONC0001967, ledipasvir], for which the “% viability” value was determined as 73.81%.

As for `CNC[C@H](O)c1cccc(O)c1` [ONC0000459, lphenylephrine hydrochloride], the “% viability” value was 72.58%.

Source of the values: paper PMC12670160, “A drug-repurposing screen of FDA- and EMA-approved drugs identifies two NF-κB inhibitors active against eumycetoma” (Journal of Antimicrobial Chemotherapy, 2025).
